# Data reported in the supplement of paper PMC6555819.
# Tests used:
# Test in all cases: PBM binding z-score (relative to random genomic background probes); higher = stronger binding; sequences stand for … in GC…GCGATTGACAGCGTAGAATGAAGG
# [1] = tested on: PPARg:RXRa DBDmut IVT, anti-RXR (DBD mutation: RXRa K156A/R161A, NR concentration 270 nM, RXRa partner concentration 90 nM)
# How it was run: (§1)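 Each nuclear receptor dimer, without ligand, was incubated for 1 h on custom Agilent 4×180K protein-binding microarrays. Binding was detected with antibodies against each partner (one per run), and scanned fluorescence was regression-normalized. The binding z-scores are referenced to random human genomic background probes.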
# [2] = tested on: PPARg:RXRa IVT, anti-PPARg (NR concentration 270 nM, RXRa partner concentration 90 nM)
# How it was run: as §1
# [3] = tested on: PPARg DBDmut:RXRa IVT, anti-PPARg (DBD mutation: PPARg1 K132A/R137A, NR concentration 270 nM, RXRa partner concentration 90 nM)
# How it was run: as §1
# [4] = tested on: PPARg DBDmut IVT, anti-PPARg (DBD mutation: PPARg1 K132A/R137A, NR concentration 270 nM)
# How it was run: as §1
# [5] = tested on: PPARg homodimer (NR concentration 180 nM)
# How it was run: as §1
# [6] = tested on: PXR:RXRa (NR concentration 270 nM, RXRa partner concentration 90 nM)
# How it was run: as §1
# [7] = tested on: PXR homodimer (NR concentration 270 nM)
# How it was run: as §1
# [8] = tested on: RARa:RXR (NR concentration 270 nM, RXRa partner concentration 90 nM)
# How it was run: as §1
# [9] = tested on: RARa homodimer (NR concentration 270 nM)
# How it was run: as §1
# [10] = tested on: RARb:RXRa (NR concentration 270 nM, RXRa partner concentration 90 nM)
# How it was run: as §1
# [11] = tested on: RARb homodimer (NR concentration 270 nM)
# How it was run: as §1
# [12] = tested on: RARg:RXRa (NR concentration 270 nM, RXRa partner concentration 90 nM)
# How it was run: as §1
# [13] = tested on: RARg homodimer (NR concentration 270 nM)
# How it was run: as §1
# [14] = tested on: RXRa DBDmut IVT, anti-RXR (DBD mutation: RXRa K156A/R161A, NR concentration 90 nM)
# How it was run: as §1
# [15] = tested on: RXRa homodimer (NR concentration 180 nM)
# How it was run: as §1
# [16] = tested on: THRa:RXRa (NR concentration 90 nM, RXRa partner concentration 90 nM)
# How it was run: as §1
# [17] = tested on: THRa homodimer (NR concentration 90 nM)
# How it was run: as §1
# [18] = tested on: VDR homodimer (NR concentration 270 nM)
# How it was run: as §1
Sequence,PBM binding z-score [1],PBM binding z-score [2],PBM binding z-score [3],PBM binding z-score [4],PBM binding z-score [5],PBM binding z-score [6],PBM binding z-score [7],PBM binding z-score [8],PBM binding z-score [9],PBM binding z-score [10],PBM binding z-score [11],PBM binding z-score [12],PBM binding z-score [13],PBM binding z-score [14],PBM binding z-score [15],PBM binding z-score [16],PBM binding z-score [17],PBM binding z-score [18]
GCATATAGGTAACACAAGGTGAAAGTCCGATTGT,5.29,4.7,0.827,0.927,0.275,0.74,-0.11,1.25,0.102,0.856,1.15,0.82,0.784,0.286,0.938,4.19,0.843,0.00161
TCTAGTTGGTCCCGGAGGTCACACACGACGGGTA,1.7,1.82,0.461,1,2.76,4.18,1.4,4.64,1.21,3.41,3.79,3.99,3.7,0.937,4.39,3.59,3.02,2.67
TCATATAAGTAAAGGTGAAAGTCGAACGATATGA,2.2,1.58,1.17,1.46,0.731,0.97,0.241,1.59,0.59,1.99,1.41,1.5,1.25,0.638,2.04,1.18,-0.569,-0.0399
CCTCGGCGGACAACAGGAGGTCAGAGCTGCCAGA,-0.701,-0.463,-0.701,-1.7,0.632,1.32,0.232,1.76,0.119,1.96,2.88,2.16,2.04,-0.404,1.71,1.75,0.00224,0.257
ATCTCAAGGTAACAAGTTCAGTGAAAGAGAGGAC,0.525,1.3,1.3,1.1,1.41,1.88,2.27,1.33,1.14,2.08,2.19,1.79,1.79,1.34,1.23,2.16,1.54,2.9
CCTTACGGGTCAAGGTTATAGGACGGGTGGTACG,1.92,3.64,0.411,-0.184,2.15,3.39,0.631,4.15,0.493,4.13,3.29,4.91,5.12,0.475,5.36,3.06,0.968,1.51
ATCTCCAGGTAACCAAGTTCAGTGAATGCCGAAC,0.934,1.52,0.875,0.957,0.841,2.24,2.55,0.649,0.534,0.985,1.58,0.664,0.86,1.06,0.486,1.96,1.31,3.04
GGAACGAGGGCAAAGTTGATAGTATCTGTCGACG,3.79,4.43,0.556,-0.544,0.557,1.12,0.156,1.66,-0.123,2.22,1.24,2.08,1.84,2.59,1.68,1.36,0.0529,1.64
CGTCCAAGGTCAATACTAGGTCAGTGAAAGCATT,3.77,5,0.518,0.663,3.8,4.37,1.76,5.42,0.743,5.22,5.1,6.92,6.34,3.51,4.84,4.42,3,2.44
GCTGCTAGGACAGGTTGGTCAGCTAACGGGTACG,-0.0688,-0.79,-1.21,-0.812,-0.869,-0.739,-0.561,-0.833,-0.447,0.0113,0.214,-0.345,0.153,-0.341,-0.463,-0.106,-0.393,-0.149
TCTTGTAAATCAACAGGAGGTTAAGAAAGATCGA,1.98,0.596,0.712,0.346,0.585,1.13,0.241,1.26,0.881,0.847,0.787,0.681,0.518,1.04,1.11,0.911,-0.242,0.513
CCTATTAGTTGACCATAAGGGCAACCTAAGCTCG,0.374,0.836,0.365,0.874,1.32,0.876,0.98,1.49,2.27,1.57,2.22,1.47,1.24,0.437,0.949,2.16,1.8,0.755
TCATATAGGTAATACACGTGAAAGTCGGCATCTA,3.9,2.2,1.1,1.42,1.33,0.683,0.547,0.919,1.56,0.414,0.355,0.577,0.604,1.92,0.939,0.156,-0.0139,0.589
CCGACTGGGGCAAAGGTTTCCATACTCAGTACGA,5.1,4.87,-0.186,-0.49,0.0767,-0.0306,-0.339,0.0342,-0.339,0.737,0.438,0.385,0.445,0.213,0.448,-0.0772,-0.282,-0.026
CCTACTGGGGCATAAGGTTACCATAAGCCAGCCC,4.53,5.02,0.0293,-0.184,1.28,0.306,0.0136,1.42,0.103,1.74,1.86,1.78,1.29,-0.346,1.17,2.05,0.894,-0.339
